Compound activity as filed in PubChem BioAssay.
The list is not random: actives were taken first. Their share in the collection is about 2.8%.
DRD3 agonist – qHTS of D3 Dopamine Receptor Agonist: qHTS; max activation, %; D(3) dopamine receptor (Homo sapiens), P35462; AID 652048, 2013; 410,000 tested, 0.58% active; D3R DiscoveRx beta-arrestin cells, luminescence, 90 min; in the data active means max activation above about 30%; further: 0% is about no effect
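Cells at 1500/well, incubated overnight, then treated with pinned compounds (dopamine as control) for 90 min at 37 degrees C. DiscoveRx reagent added for 30 - 60 minutes at room temperature; luminescence read.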
CBFb RUNX1 block – qHTS Assay for Compounds Blocking the Interaction Between CBF-beta and RUNX1 for the Treatment of Acute Myeloid Leukemia; Runt-related transcription factor 1 (Homo sapiens) + Core-binding factor subunit beta …; AlphaScreen CBFb-His/RUNX1-biotin binding, biochemical; Potency, µM (doses to about 59.8 µM), inactives show at the highest dose activity, negative = inhibition, most hits filed as inhibitors; 230,000 tested, under 10 active; further: % of control where 0% means no effect
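Compounds were screened at multiple concentrations against a preformed CBF-beta(His)/RUNX1(biotin) complex (30 nM of each) for 15 min at room temperature, followed by 90 min with nickel and streptavidin beads and AlphaScreen reading.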
MBNL1-CUG inh – qHTS Assay for Inhibitors of MBNL1-poly(CUG) RNA binding. 280,000 tested, 0.036% active. TR-FRET MBNL1-His/biotin-(CUG)12 binding, 665/545 ratio. Muscleblind-like protein 1 (Homo sapiens), Q9NR56. AID 2675, 2010. Potency, µM (titrated, usually from 57.5 µM), inactives show at the top dose activity change, negative = inhibition, hits mostly inhibitors; active means well fitted inhibition curve with a large enough effect in the signal ratio, with a control signal flat, not every such curve was filed as active; inconclusive means small, poorly fitted or top-dose-only effect, or effect the other way, or a change in a side signal; inactive means no such curve, though single readings can be large or run the other way; the % refers to the signal ratio; further: potency means the concentration at half of the fitted maximal effect; on the % scale 0 is the no-effect control and ±100 the full control effect
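Inhibition of protein-RNA binding appears as loss of TR-FRET between terbium anti-His antibody on MBNL1-His and streptavidin-XL665 on biotin-(CUG)12. Activity is normalized to buffer-only and uninhibited-complex controls.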
D3 antag – qHTS of D3 Dopamine Receptor Antagonist: qHTS. max response, negative = inhibition, %. 360,000 tested, 2.5% active. AID 652054, 2013. D(3) dopamine receptor (Homo sapiens), P35462. D3R cells, DiscoveRx beta-arrestin luminescence, antagonist mode; hits give low values; in the data active means max response below about -50%; inconclusive means no clear call, values can overlap the other calls; further: on the % scale 0 is the no-effect control and ±100 the full control effect
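Cells expressing the human receptor were seeded at 1500 cells/well, incubated overnight at 37 degrees C in 5% CO2, then exposed to library compounds with dopamine controls for 90 minutes at 37 degrees C before luminescent detection.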
Integrin act MD – qHTS for Activators of Integrin-Mediated Alleviation for Muscular Dystrophy. alpha7betagal myoblasts, beta-gal FDG fluorescence, 48 h. Potency, µM (series often up to 38.3 µM), inactives show top-dose activation, hits mostly activators. 350,000 tested, 0.064% active. AID 624291, 2012;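 further: potency means the concentration at half of the fitted maximal effect; 100% = response of the positive control SU9516; nearly all actives have a fitted effect of over 60% in size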
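Alpha7betagal+/- myoblasts (passage 13) were plated 16-24 hr, then exposed to compounds (1:260 dilution of DMSO stock) for 48 hours at 37C. After MPER lysis, β-galactosidase reporter activity was read as FDG fluorescence (ex 480/em 540) after 30 minutes.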
PTHR1 agonist – qHTS for PTHR1 Agonists: Primary Screen; Potency, µM (top dose mostly 115 µM), for inactives: top-dose activation, hits mostly activators; AID 743266, 2014; HEK293 GP2 PTHR1 cells, GloSensor cAMP luminescence, 1 h; 410,000 tested, 0.075% active; further: potency means the concentration at half of the fitted maximal effect; nearly all actives have a fitted effect of over 55% in size
Target sequence (Q03431 whole entry, looked up): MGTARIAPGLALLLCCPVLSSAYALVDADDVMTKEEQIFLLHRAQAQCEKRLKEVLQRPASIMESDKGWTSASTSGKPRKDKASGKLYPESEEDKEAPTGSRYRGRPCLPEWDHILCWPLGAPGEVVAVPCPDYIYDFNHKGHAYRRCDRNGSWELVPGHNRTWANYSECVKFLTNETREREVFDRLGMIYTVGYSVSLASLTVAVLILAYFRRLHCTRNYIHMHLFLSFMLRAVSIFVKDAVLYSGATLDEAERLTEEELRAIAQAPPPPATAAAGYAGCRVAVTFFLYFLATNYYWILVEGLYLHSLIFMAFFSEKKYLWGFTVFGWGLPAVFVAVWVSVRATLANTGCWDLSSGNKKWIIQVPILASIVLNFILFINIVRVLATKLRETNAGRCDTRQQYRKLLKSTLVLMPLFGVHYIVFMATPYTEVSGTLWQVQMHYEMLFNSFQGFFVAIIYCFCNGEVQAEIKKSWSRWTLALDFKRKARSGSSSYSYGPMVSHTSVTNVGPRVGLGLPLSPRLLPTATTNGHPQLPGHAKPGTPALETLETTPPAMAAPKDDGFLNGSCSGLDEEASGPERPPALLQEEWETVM
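HEK-293-derived GP2 cells expressing PTHR1 and a GloSensor cAMP reporter, 3,000/well, plated overnight, given luciferin plus IBMX (each 0.5 mM as added) for 1 h at 37 °C, then compound for 1 h at 37 °C. Luminescence was read after 15 min at room temperature.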
Starred values were filed as active, the others as inactive; i = inactive; ? = inconclusive; · = not tested or not shown; [ ] = another dose, or the depositor's remark. Unless noted, the call rests on the fitted dose curve; in most records, active means well fitted curve in the direction sought with a large enough effect; inconclusive means small, poorly fitted or top-dose-only effect, or another doubt; inactive means no such curve, though single readings can be large; an effect the other way counts as inactive or inconclusive.

SMILES	DRD3 agonist	CBFb RUNX1 block	MBNL1-CUG inh	D3 antag	Integrin act MD	PTHR1 agonist
Cc1ccc2oc(=O)c3cc(C(=O)NCCCN4CCc5ccccc5C4)sc3c2c1	-13	7%[2.36 µM]	?	-55*	-15%	3%
O=C1NCCN(Cc2ccc(F)cc2)C1=O	8	·	·	·	·	i
O=c1c2sccc2n(Cc2cc(=O)n3ccccc3n2)c(=O)n1-c1cccc(C(F)(F)F)c1	5	·	·	·	·	i
Nc1nc(CN2CCN(c3ccccc3F)CC2)nc(N2CCCc3ccccc32)n1	32*	1%	-4%	-24	-8%	i
Cc1oc(-c2cccs2)cc1C(=O)N1CCCC(C)(C(=O)O)C1 (stereo not drawn)	-1	·	·	-2	·	i
Cc1ccccc1NC(=O)c1ccc(Nc2c([N+](=O)[O-])cc([N+](=O)[O-])c3ccccc23)cc1	-10	?	13%	-71*	18%	-22%
O=C1C(=Cc2ccccc2O)SC(=S)N1CCCN1CCOCC1	2	·	·	16	-2%	i
O=c1ccn([C@@H]2O[C@H](CNCC3=Cc4cc(O)ccc4OC3)[C@@H](O)[C@H]2O)c(=O)[nH]1	55*	·	·	47	21%	2%
COc1ccc(-n2c(/C=C/c3cc(OC)c(OC)cc3OC)nc3cc4ccccc4cc3c2=O)cc1Cl	4	·	·	·	·	i
Nc1cc(OCC(F)(F)F)cc([N+](=O)[O-])c1	4	2%	4%[11.5 µM]	4	14%	i
CC1CCN(CCCCOc2ccc(C(C)(C)C)cc2)CC1	-20	·	-4%	-88*	-68%	i
O=C(Oc1ccccc1)c1ccc(COC(=O)c2cnccn2)cc1	-2	-1%	0%	-106*	18%	-8%[57.5 µM]
Cc1ccsc1CCN1C(=O)N(c2ccccc2)C(=O)C1CC(=O)Nc1ccc(F)cc1 (stereo not drawn)	-5	·	·	·	·	i
COc1ccccc1NC(=O)CSc1nnc(-c2ccc(C)cc2)o1	-2	4%	-2%	-22	37%	i
CC1CCCN(CCCNC(=O)c2ccc3c(c2)N(Cc2ccccc2F)C(=O)c2ccccc2S3(=O)=O)C1 (stereo not drawn)	-26	·	-11%	-112*	-52%	-2%
CC(C)C1C(=O)N(Cc2cn(CCC3OCCCO3)nn2)CCS(=O)(=O)N1Cc1ccc(-c2ccc(Cl)nc2)cc1 (stereo not drawn)	4	·	·	-10	-24%	-28%
COc1ccc(CNC(=O)C2CC(c3ccc(OC)cc3)=NO2)cc1 (stereo not drawn)	-6	-1%	-5%	-11	-1%	i
COc1ccc(C(C)NC(=O)C2CCN(CCOc3ccc(Cl)cc3Cl)CC2)cc1OC (stereo not drawn)	-4	·	·	-92*	·	-18%
CC(C)C[C@@H](CN)NC(=O)c1nc[nH]c1C(=O)N[C@@H](Cc1ccccc1)C(=O)CNC[C@H](C)NC(=O)c1nc[nH]c1C(=O)N[C@@H](C)C(=O)O	43*	·	·	21	6%	-24%
COc1ccc(C(=O)/C(=C\c2ccco2)N2C=CC=CC2=C(C#N)C#N)cc1	-11	-4%	?	-65*	-55%	-35%
COc1ccccc1/C=C/CN1CCCC(CO)(Cc2cccc(Cl)c2)C1 (stereo not drawn)	-14	11%	-4%	-59*	-56%	-15%
COc1cc(OC)c(-c2c3cc(O)c(=O)cc-3oc3cc(O)c(O)cc23)cc1OC	-26	·	?	-77*	-67%	-3%
CC1CCCN(c2nc(-c3cccnc3)nc3scc(-c4ccccc4)c23)C1 (stereo not drawn)	34*	-4%	13%	17	?	-39%
Cc1cc(O)c(C(=O)/C=C/c2ccc(Cl)cc2)c(=O)o1	-7	·	8%	-25	4%	-45%
CCn1c(=O)ccc2cc([N+](=O)[O-])ccc21	0	10%	?	6	2%	-27%
SMILES	DRD3 agonist	CBFb RUNX1 block	MBNL1-CUG inh	D3 antag	Integrin act MD	PTHR1 agonist
COc1cccc(CNC(=O)CCS(=O)(=O)c2ccccc2Cl)c1	2	·	·	-2	?	i
CC(C)[C@@H]1[C@H]2CC[C@H](C2)[C@H]1N	·	4%[21.7 µM]	·	·	·	·
Cc1scc(C(=O)N/N=C/c2ccc(Cl)s2)c1C	-2	-4%	13%[11.5 µM]	12	9%	-1%
Cc1cc(N2CCN(C)CC2)nc2ccc(NC(=O)c3ccc4c(c3)OCO4)cc12	-6	-1%	-4%	-76*	-62%	i
O=C(NCCN1CCOCC1)c1ccc(Cl)cc1	-71	11%	-5%	-69*	·	-10%
Cc1cccnc1C(NC(=O)C1CCN(Cc2ccc3ccccc3n2)CC1)c1ccc(Cl)cc1 (stereo not drawn)	-12	·	·	-68*	·	i
CCn1cc(C(=O)NCC2CCCO2)c(=O)c2cc(S(=O)(=O)N(C)C3CCCCC3)ccc21 (stereo not drawn)	-1	-3%	0%	-52*	8%	-24%
CCN1c2ccccc2-c2nc3ccccc3n2C1c1ccco1 (stereo not drawn)	1	23%	-3%	-50*	-34%	i
CCOc1ccc(-c2c(C)nn3c(C)c(C(=O)NCCc4ccccc4)cnc23)cc1OCC	-2	·	·	·	·	i
Cc1cccc(-c2noc(-c3csc([C@@H]4C[C@H](O)[C@@H](CO)O4)n3)n2)c1	7	·	·	24	·	-43%
COCCCNC(=S)NC1CC2CCCC(C1)N2Cc1cccs1 (stereo not drawn)	-30	2%	-20%	-26	-19%	i
COc1ccc(C[C@H]2CN3C(=NC[C@@H]3Cc3ccccc3)N2CCNC(=O)c2ccc(C)c(Br)c2)cc1	-51	-6%	-19%	-100*	-6%	-6%
O=C(CN1C(=O)COc2ccccc21)N(CCCN1CCOCC1)CC1CC=CCC1 (stereo not drawn)	-58	13%	-9%	-57*	5%	-7%[57.5 µM]
CN(C)c1ccc(N=Cc2nc(-c3ccccc3)oc2OC(=O)c2ccccc2)cc1	-8	4%	·	-13	0%	i
O=C(Nc1ccc2oc(-c3ccncc3)nc2c1)c1c(F)c(F)c(F)c(F)c1F	-16	10%	5%	-66*	24%	-5%[57.5 µM]
Cc1ccc(NC(=O)CSc2ncc3ccccn23)cc1C	0	-1%	9%	11	19%	-11%
CCC(Cn1nnc2ccccc2c1=O)NC(=O)Nc1cccc(C)c1C (stereo not drawn)	26	·	·	·	·	-13%
Cc1ccc(CS(=O)(=O)CC(C)(O)c2ccc(Cl)cc2)cc1 (stereo not drawn)	25	·	9%	-25	?	?
Cc1ccc2nc(-c3ccncc3)c(Nc3ccccc3C)n2c1	5	·	·	·	·	-1%
O=C(O)c1cccc(NC2=C(Cl)C(=O)c3ccccc3C2=O)c1	-29	-13%	?	-90*	-42%	0%
